We go through 14 compounds from PubChem BioAssay (NCI).

Compounds without any hit were thinned out: in the full panel of roughly 79,000, 15% have a hit. Unmarked numbers belong to inactive results. Calls of active or inactive are those of the source. Cut-off read from the data, not from the text of the source: active = growth inhibition above about 70%; inactive = the rest.

A short description of this assay: NCI Yeast Anticancer Drug Screen. Data for the bub3 strain (AID 167). As to conditions: S. cerevisiae bub3 mutant strain, stronger effect = higher value. The procedure:
Growth inhibition of yeast strains with defined genetic alterations is measured as a screen for potential anti-cancer activity. Selected strains with alterations in DNA damage repair or cell cycle control were exposed to compounds and growth inhibition was measured relative to vehicle treated controls. The strain used in this assay is bub3

Where [1] appears, read: at 5.0 µM (retest, dose inferred, filed as 0.5).
Setting [2] is: at 50.0 µM (retest, dose inferred, filed as 5.0).

Regarding `CCOC(=O)/C(C)=N/Nc1cc(Cl)ccc1O`, the growth inhibition is -6% under setting [1], -15% under setting [2] and 34.5% (at 50.0 µM).

Take `N#CC(=C1C=CC(=NOC(=O)Nc2ccccc2)C=C1)c1ccccc1`: the growth inhibition was -5% under setting [1], 98% (active) under setting [2] and 99.2% (active) (at 50.0 µM).

With `CC12CCC(O)CC1CCC1C2CCC2(C)C(NC(=O)N(CCCl)N=O)CCC12` (configuration not stated), the growth inhibition was -7% under setting [1], 63% under setting [2] and 56.8% (at 50.0 µM).

Take `COc1ccc2ccccc2c1/C=C/C(=O)c1ccccc1`: the growth inhibition is -8% under setting [1], 58% under setting [2] and 46% (at 50.0 µM).

Regarding `ClC1(c2ccccc2)c2ccccc2-c2ccccc21`, the growth inhibition is, setting by setting: under setting [1], 4%; under setting [2], 98% (active); (at 50.0 µM) 95.8% (active).

As for `[O-][N+]1=C2CCC/C(=N/O)C2(O)C2CCCCC21N1CCOCC1` (configuration not stated), the growth inhibition runs as follows: under setting [1], 22%; under setting [2], 14%; (at 50.0 µM) -7.1%.

Take `COC1OC(=O)CC1C1CC=C2C3CCC4CC(O)CCC4(C)C3CCC21C` (configuration not stated): the growth inhibition is, setting by setting: under setting [1], -9%; under setting [2], 73% (active); (at 50.0 µM) 64.8%.

For `CC(Cl)C(=O)Nc1cc2ccccc2oc1=O` (configuration not stated), the growth inhibition runs as follows: under setting [1], -5%; under setting [2], -2%; (at 50.0 µM) 2.45%.

Turning to `CCCCCCN(CCCCCC)CCCCCC`, the growth inhibition is, setting by setting: under setting [1], 10%; under setting [2], 12%; (at 50.0 µM) 7.8%.

As for `CCCCCCCCC1(OCCCS(=O)(=O)O)COc2ccccc2OCCOCCOc2ccccc2OC1`, the growth inhibition under setting [1] was -8%, the growth inhibition under setting [2] is 80% (active) and the growth inhibition (at 50.0 µM) was 96% (active).

With `CC(C)c1ccc(O)c(Cc2cc(C(C)C)ccc2O)c1`, the growth inhibition under setting [1] was 20%, the growth inhibition under setting [2] was 99% (active) and the growth inhibition (at 50.0 µM) was 98.6% (active).

As for `Nc1ccccc1SC(C[N+](=O)[O-])c1ccc2c(c1)OCO2` (configuration not stated), the growth inhibition was 80% (active) under setting [1], 100% (active) under setting [2] and 98.5% (active) (at 50.0 µM).

With `COC(=O)C1=C(C)NC(C)=C(C(=O)OC)C1c1ccc(/[N+]([O-])=C/c2ccccc2)cc1`, the growth inhibition by setting is: under setting [1], 17%; under setting [2], 74% (active); (at 50.0 µM) 78.8% (active).

On to `C=CCCCCn1c2ccccc2c2c(C)c3c[n+](C)ccc3c(C)c21`, for which the growth inhibition is, setting by setting: under setting [1], 98% (active); under setting [2], 98% (active); (at 50.0 µM) 91.4% (active).
